Laboratory results as given in PubChem BioAssay AID624330 (Southern Research Specialized Biocontainment Screening …, 2012).
About 2,100 (0.62%) of roughly 340,000 compounds were called active.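 How the source made its calls: active means first-screen hits whose inhibition reached a set limit at any dose in the follow-up dose series; inconclusive means inhibition above the set first-screen limit but never retested; inactive means the rest.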 A selection follows. Measured potencies and affinities stand elsewhere.

Target: Rac GTPase-activating protein 1 (Homo sapiens) (UniProt Q9H0H5)
Test: blockers of MgcRacGAP-driven Rac1 GTP hydrolysis – biochemical, ADP Hunter fluorescence, primary and confirmatory, confirmation (AID 624330);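 further: fluorescence reports GDP produced by GAP-driven GTP hydrolysis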
Details: MgcRacGAP-stimulated Rac1 GTP hydrolysis, at 30 µM, stronger effect = higher value, GST-tagged Rac1 F28L mutant substrate

Rac GTPase-activating protein 1 (Homo sapiens), sequence (Q9H0H5 whole entry, looked up): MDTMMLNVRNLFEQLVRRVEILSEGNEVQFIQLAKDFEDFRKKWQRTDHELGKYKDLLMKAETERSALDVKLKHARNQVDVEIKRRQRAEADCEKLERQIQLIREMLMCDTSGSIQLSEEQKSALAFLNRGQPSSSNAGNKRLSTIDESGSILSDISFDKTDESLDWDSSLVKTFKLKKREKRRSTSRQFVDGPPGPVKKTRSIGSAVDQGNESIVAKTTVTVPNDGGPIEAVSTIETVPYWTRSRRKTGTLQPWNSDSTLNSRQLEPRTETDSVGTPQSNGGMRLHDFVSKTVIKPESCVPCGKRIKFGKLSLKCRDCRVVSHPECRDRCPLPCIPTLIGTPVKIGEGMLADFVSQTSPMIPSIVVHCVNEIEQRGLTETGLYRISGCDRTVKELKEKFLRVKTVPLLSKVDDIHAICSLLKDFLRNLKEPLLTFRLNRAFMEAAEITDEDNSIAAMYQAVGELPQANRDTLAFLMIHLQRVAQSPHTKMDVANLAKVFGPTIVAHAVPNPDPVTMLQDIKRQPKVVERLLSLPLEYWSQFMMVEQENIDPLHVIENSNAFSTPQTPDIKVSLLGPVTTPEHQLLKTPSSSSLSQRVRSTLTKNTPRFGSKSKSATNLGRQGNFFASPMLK

inhibition, inactive:
C[C@H](O)CNC(=O)c1[nH]cnc1C(=O)Nc1ccc(CNC(=O)OC(C)(C)C)cc1 13.6%
CC(=O)c1ccc(N2CCN(c3ccc(C(N)=O)cc3[N+](=O)[O-])CC2)cc1 6.37%
COc1ccc(N2CCN(c3ccc(C(=O)O)cc3[N+](=O)[O-])CC2)cc1 25.5%
COC(C[C@@H]1O[C@@H]1C(=O)COCc1ccccc1)OC 2.07%
O=C(NCCCn1ccnc1)c1cccc(S(=O)(=O)Nc2ccc(Br)cc2)c1 -2.05%
Cn1c(=O)[nH]c(=O)c2c1nc(N)n2Cc1ccccc1 5.45%
CNc1nc2c(c(=O)n(C)c(=O)n2C)n1CCCc1ccccc1 10.2%
CSc1nc2c(c(=O)[nH]c(=O)n2C)n1Cc1ccccc1 2.19%
CNc1nc2c(c(=O)[nH]c(=O)n2C)n1CCCc1ccccc1 16.1%
CSc1nc2c(c(=O)[nH]c(=O)n2C)n1CCCc1ccccc1 5.17%
Cn1c(=O)c2c(nc(Br)n2CCCc2ccccc2)n(C)c1=O 8.11%
COc1ccc(CCn2c(O)cc3nn(-c4nc5ccccc5s4)c(=O)c-3c2C)cc1 20.6%
Cc1ccc(C)c(S(=O)(=O)NCC(=O)NCc2ccco2)c1 1.96%
CC(C)Oc1ccc(C2NC(=O)c3ccccc3O2)cc1 (configuration not stated) 4.5%
CC1CCCN(C(=O)C(=O)Nc2ccc3nc4n(c(=O)c3c2)CCCCC4)C1 (configuration not stated) 7.24%
Cc1noc(NC(=O)c2cccc(Cl)c2Cl)c1C#N 6.81%
N#Cc1cccc(NC(=O)CSc2sc3c(O)cc(=O)[nH]c3c2C#N)c1 18.4%
NS(=O)(=O)c1ccc(NC(=O)CN2C(=O)CCC2=O)cc1 6.61%
CC1CN(C(=O)N2c3ccccc3Sc3ccccc32)C(C)CC1=O (configuration not stated) 5.35%
O=C(CSc1ccccc1)NCC(c1ccco1)N1CCCCC1 (configuration not stated) 3.84%
CN1OC[C@@H]2CN[C@H](c3ccc(-c4cccc(F)c4)cc3)C[C@@H]21 15.6%
Cc1nn2cc(-c3ccc(Cl)cc3)nc2s1 -6.27%
Cc1nn2cc(-c3ccc(-c4ccccc4)cc3)nc2s1 11.1%
CC(C)C(=O)N1CCN(c2ccc(NC(=O)c3ccc4c(c3)OCCO4)cc2)CC1 5.03%
Cc1nn(-c2ccccc2)c(Cl)c1/C=N/O 9.11%
Cc1nn(-c2ccccc2)c(C)c1/C=N/O 12.2%
Cc1ccc2nc(C)c(C(=O)N/N=C/c3ccco3)cc2c1 3.04%
CCN(C[C@H]1N[C@@](C)(C(=O)OC)[C@H]2C(=O)N(C)C(=O)[C@@H]12)C(=O)c1ccccc1 6.04%
CC(=O)N(C1=C(N2CCOCC2)C(=O)c2ccccc2C1=O)c1ccc(C(=O)O)cc1 -12.8%
CC(=O)N(C1=C(N)C(=O)c2ccccc2C1=O)c1ccccc1 9.97%
CSc1ccc(NC(=O)CSc2nc3[nH]c(=O)cc(O)c3s2)cc1 11.1%
N[C@@H](Cc1ccc(O)c(O)c1)C(=O)O 6.56%
COC(=O)[C@@H](N)Cc1ccc(O)c(O)c1 -7.99%
COc1ccc(N2CC(C(=O)Nc3ccc(N4CCOCC4)cc3)CC2=O)cc1 (configuration not stated) 6.69%
CCOc1cc(C(c2c(C)[nH][nH]c2=O)c2c(C)[nH][nH]c2=O)ccc1OCc1ccc([N+](=O)[O-])cc1 -0.47%
Cc1ccccc1N(C(=O)c1csnn1)C(C(=O)NC1CCCCC1)c1ccncc1 (configuration not stated) -1.41%
Cc1nc2nc(-c3ccccc3)cc(=O)n2[nH]1 4.54%
Cc1cc2nc(-c3ccccc3)cc(=O)n2[nH]1 14.4%
CC(C)C(=O)Nc1nnc(NC(=S)Nc2ccccc2)s1 1%
COc1cccc2[nH]c3c(Cl)ncnc3c12 5.53%
COc1ccccc1Nc1ncnc2nc[nH]c12 6.06%
CCOCCn1c(SC(C)C(C)=O)nc2c1c(=O)[nH]c(=O)n2C (configuration not stated) 5.63%
CCOC(=O)c1c(C)oc2c(CN3CCN(C)CC3)c(Br)c(OC)c(O)c12 14.1%
COc1ccccc1N=Nc1c(C)noc1C 2.76%
COc1ccccc1N=Nc1c(C)n[nH]c1C 7.74%
COCCN(C(=O)CSc1nc2ccc(Cl)cc2[nH]1)c1c(N)n(Cc2ccccc2)c(=O)[nH]c1=O 10.9%
Cn1ncc(Cl)c1C(=O)N1CCN(c2cccc(Cl)c2)CC1 7.96%
CCN(c1ccccc1)S(=O)(=O)c1ccc(Cl)c(NC(=O)CN2CCN(C)CC2)c1 -0.66%
CCN(c1ccccc1)S(=O)(=O)c1ccc(Cl)c(NC(=O)CN2CCCCCC2)c1 29.2%
CCCCSCCCNC(=O)c1ccc(CS(=O)(=O)c2ccccc2OC)o1 5.81%
CC(C)Cn1c(-c2ccco2)n[nH]c1=S 26.8%
CC(C)Cn1c(-c2ccc(F)cc2)n[nH]c1=S 14.4%
CCOC(=O)C1=C(c2ccccc2)Nc2ncnn2C1c1ccc(O)cc1 (configuration not stated) 5.08%
COc1ccc(N2C(=O)CSC2c2ccncc2)cc1 (configuration not stated) 8.8%
COc1ccc(C2CC(c3ccncc3)=NN2c2ccc(S(N)(=O)=O)cc2)cc1 (configuration not stated) 9.08%
Cc1ccnc(NC(=O)c2cccc(NC(=O)c3ccccc3C)c2)c1 11.1%
Clc1cccc(-c2ccc(C=Nc3ccc(N4CCOCC4)cc3)o2)c1 23.7%
Clc1ccc(-c2ccc(C=Nc3ccc(N4CCOCC4)cc3)o2)c(Cl)c1 9.07%
Clc1ccc(-c2ccc(C=Nc3ccc(N4CCOCC4)cc3)o2)cc1 25.6%
O=C(CN1CCOCC1)N/N=C/c1ccc(-c2cccc(Cl)c2Cl)o1 7.09%
Cc1c(C)c2cccnc2c2ncccc12 8.09%
O=C1CCCc2oc3ccc(NS(=O)(=O)c4cccc5cccnc45)cc3c21 -1.33%
COc1ccc(Br)cc1S(=O)(=O)n1nc(C)cc1C -4.17%
CCN(CC(=O)NCCCn1ccnc1)S(=O)(=O)c1ccc(C)cc1 -8.53%
O=C(c1cccn2c(=O)c3cc(Cl)ccc3nc12)N1CCN(Cc2ccc3c(c2)OCO3)CC1 9.42%
Cc1cc(C)c(C#N)c(Sc2ccc(N)cc2)n1 8.38%
COc1ccccc1CN1CC(C(=O)NCc2cnn(C)c2)CCC1=O (configuration not stated) 5.74%
COc1cc(CNCc2ccco2)cc(OC)c1O 6.83%
COc1cccc(CNCc2cccc(OC)c2O)c1O -13.3%
CCOC(=O)c1ccccc1NC(=O)COC(=O)c1ccc(OCC(=O)N2CCOCC2)c(OCC)c1 4.78%
Cc1ccc(N(CC(=O)N2CCc3ccccc32)S(=O)(=O)c2cccs2)cc1 1.58%
COc1ccccc1OCC#CCSc1ncccn1 7.44%
COc1ccccc1OCC#CCNC1CCCCC1C (configuration not stated) 22.6%
COc1ccc(OCC#CCn2ccnc2)cc1 -14.9%
CCN1CCN(CC#CCOc2ccccc2OC)CC1 29.8%
CC1CC(C)CN(S(=O)(=O)c2ccc(C(=O)Nc3sccc3C(N)=O)cc2)C1 (configuration not stated) 3.38%
O=C(Cn1c(=O)cnc2ccccc21)Nc1cc(Cl)ccc1N1CCOCC1 -4.21%
CCN(CC(=O)Nc1ccc(OC)cc1)CC(=O)Nc1sc2c(c1C(=O)OC)CCCC2 3.58%
CCCC(=O)NC1=C(Cl)C(=O)c2ccccc2C1=O 24.7%
CCC(=O)Nc1c(C)cc(C)cc1Cl 12.3%
Cc1cccc(NC(=O)CN2CCN(C(=O)CN3C(=O)NC4(CCCCC4C)C3=O)CC2)c1C (configuration not stated) 7.46%
CCOC(=O)N/N=C/c1ccc(F)cc1F 3.61%
CCN(CC)c1ccc(/C=N/NC(=O)Cc2cccs2)c(O)c1 -34.9%
CCN(CC)c1ccc(/C=N/NC(=O)c2ccoc2C)c(O)c1 2.9%
CCN(CC)c1ccc(/C=N/Nc2ccccc2)c(O)c1 5.91%
CCN(CC)c1ccc(/C=N/Nc2nc(C)cc(=O)[nH]2)c(O)c1 22.4%
CCN(CC)c1ccc(/C=N/NC(=S)NCc2ccccc2)c(O)c1 12.5%
CCN(CC)c1ccc(/C=N/Nc2ccc(C)cc2)c(O)c1 11.6%
CCN(CC)c1ccc(/C=N/NC(=O)c2ccco2)c(O)c1 9.97%
CCOc1ccc(N(CC(=O)Nc2cc(Cl)ccc2C)S(C)(=O)=O)cc1 -0.16%
CCOc1ccc(CC(=NCCO)C2=C(O)CC(C)(C)CC2=O)cc1OCC 2.19%
Cn1c(=O)oc2cc(S(=O)(=O)NCCN3CCc4ccccc4C3)ccc21 -3.64%
CCN(CC)C(=O)CN1C(=O)C(=O)c2ccccc21 6.56%
Nc1ccn(CCCN2CCN(Cc3cccc4ccccc34)CC2)c(=O)n1 19.7%
Cc1ccccc1N1CCN(C(=O)NCc2cccc(Cl)c2)CC1 2.37%
Cc1ccc(S(=O)(=O)N2CCC(C(=O)NC3CCCCC3C)CC2)cc1 (configuration not stated) 17.3%
O=C(c1ccc(Cn2c(=O)[nH]c3ccccc3c2=O)cc1)N1CCN(c2ccccc2)CC1 -4.78%
